Laboratory results as given in PubChem BioAssay (EPA / NIEHS).
Values joined by “and” are separate entries in the source; they are usually repeats but may differ in a detail not shown here. Equal entries are not always repeated. Records with an inconclusive call do not appear. Some compounds were tested as several samples or in several runs, with calls that do not always agree. Active and inactive are the calls of the source. How the source made its calls, unless noted: active means hit-call score of the fitted dose curve at least 0.9, where 1 is the maximum; inconclusive means response in the unintended direction; inactive means score below 0.9.

Assays:
[1] = biological target: Cellular tumor antigen p53 (Homo sapiens) (UniProt P04637); experiment: TOX21_p53_BLA_p2_ratio: Tox21 HCT-116 p53 Agonism Beta-lactamase Assay, Ratio, Phase 2 (AID 2283592)
Procedure, shortened: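 An inducible beta-lactamase reporter in HCT116 cells signals p53 pathway activation. After 16 h chemical exposure at 37C, cells load CCF4-AM substrate for 2 h at room temperature; activity is the cleaved/uncleaved emission ratio relative to DMSO.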

[2] = TOX21_p53_BLA_p3_viability: Viability Assessment in the Tox21 HCT-116 p53 Agonism Beta-lactamase Assay, Phase 3 (AID 2283593);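 further: cells exposed to compound for 16 h before reading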
Procedure, shortened: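 HCT-116 cells (4000/well) rested 5 h at 37C, then got DMSO compounds by pin tool (217-fold dilution) for 16 h at 37C, 5% CO2. After the bla read, CellTiter-Glo was added and luminescence read at 30 min, room temperature.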

[3] = biological target: Cellular tumor antigen p53 (Homo sapiens) (UniProt P04637); experiment: TOX21_p53_BLA_p3_ratio: Tox21 HCT-116 p53 Agonism Beta-lactamase Assay, Ratio, Phase 3 (AID 2283596)
Procedure, shortened: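 HCT116 p53-bla cells (4000/well) given compound in DMSO (217-fold dilution) after 5 h, incubated 16 h at 37C. CCF4-AM substrate 2 h at room temperature; 460/530 nm emission ratio, gain fitted against DMSO.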

[4] = TOX21_p53_BLA_p4_viability: Viability Assessment in the Tox21 HCT-116 p53 Agonism Beta-lactamase Assay, Phase 4 (AID 2283597);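 further: hits lower the luminescence signal meaning cytotoxicity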
Procedure, shortened: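 Compound exposure of HCT116 cells lasts 16 h at 37C, 5% CO2, with DMSO stocks diluted 217-fold. Cellular ATP is then quantified by CellTiter-Glo luminescence after 30 min at room temperature.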

[5] = biological target: Cellular tumor antigen p53 (Homo sapiens) (UniProt P04637); experiment: TOX21_p53_BLA_p5_ratio: Tox21 HCT-116 p53 Agonism Beta-lactamase Assay, Ratio, Phase 5 (AID 2283599)
Procedure, shortened: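 HCT-116 cells carrying a p53-inducible beta-lactamase reporter were seeded at 4000 cells/well and dosed after 5 h with compound in DMSO (217-fold dilution). After 16 h at 37C, CCF4-AM substrate was added for 2 h, and the 460/530 nm emission ratio was scored as gain-of-signal versus DMSO.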

[6] = biological target: Cellular tumor antigen p53 (Homo sapiens) (UniProt P04637); experiment: TOX21_p53_BLA_p4_ratio: Tox21 HCT-116 p53 Agonism Beta-lactamase Assay, Ratio, Phase 4 (AID 2283601)
Procedure, shortened: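 HCT116 cells carrying an inducible beta-lactamase reporter were plated at 4000 cells/well, rested 5 h, then exposed to compounds in DMSO (217-fold dilution) for 16 h at 37C. CCF4-AM substrate was loaded 2 h at room temperature; 460/530 nm emission ratio scored gain-of-signal versus DMSO.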

[7] = TOX21_p53_BLA_p5_viability: Viability Assessment in the Tox21 HCT-116 p53 Agonism Beta-lactamase Assay, Phase 5 (AID 2283600)
Procedure, shortened: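 Counter-readout for cytotoxicity: ATP-dependent luminescence from CellTiter-Glo, read in the beta-lactamase wells after 30 min at RT, following a 16 h compound exposure at 37C.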

[8] = CCTE_Harrill_HTTr_Viability_MCF7: CCTE's 6-hour Cell Viability Assessment for the High-Throughput Transcriptomics (HTTr) Platform, in MCF-7 cells cultured in DMEM + 10% fetal bovine serum, Harrill Lab (AID 2284010; active means hit-call score of the fitted dose curve at least 0.9, where 1 is the maximum; inactive means score below 0.9)
Procedure, shortened: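 MCF-7 cells in DMEM + 10% FBS, 384-well, exposed 6 h to an eight-point dilution series. Membrane integrity scored by high-content imaging of propidium iodide exclusion; bidirectional fit versus DMSO.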

[9] = CCTE_Harrill_HTTr_Apoptosis_MCF7: CCTE's 6-hour Apoptosis Assessment for the High-Throughput Transcriptomics (HTTr) Platform, in MCF-7 cells cultured in DMEM + 10% fetal bovine serum, Harrill Lab (AID 2284011; active means hit-call score of the fitted dose curve at least 0.9, where 1 is the maximum; inactive means score below 0.9)
Procedure, shortened: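 Cells are dosed with test chemicals at eight concentrations and imaged 6 hours later for caspase-3/7 activity using a green fluorogenic detection reagent. Activity is fitted in both directions against DMSO controls.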

[10] = CCTE_Harrill_HTTr_CellCount_MCF7: CCTE's Cell Proliferation Assessment for the High-Throughput Transcriptomics (HTTr) Platform, Harrill Lab (AID 2284012);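 further: cells exposed to compound for six hours; intended direction is loss of nuclei count meaning fewer cells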
Procedure, shortened: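 MCF7 cells exposed 6 hours to an eight-point dilution series; Hoechst-stained nuclei counted by high-content imaging. Bidirectional curve fitting against DMSO baseline.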

[11] = ACEA_ER_AUC_viability: ACEA Biosciences xCELLigence Real-Time Cell Analysis on Estrogen Receptor Agonism for Viability (AID 2283782);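 further: continuous compound exposure with impedance area under curve over 80 h; hit means loss of impedance signal meaning reduced cell growth or viability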
Procedure, shortened: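 T-47D human breast cells in phenol red-free RPMI1640 with 10% charcoal-stripped FBS were dosed with an 8-point 1:4 dilution series from 100 uM top final concentration, in duplicate. Impedance-based growth was followed for 80 h; AUC analysed versus DMSO.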

Measured: AC50

Sequence of Cellular tumor antigen p53 (Homo sapiens) (P04637 whole entry, looked up): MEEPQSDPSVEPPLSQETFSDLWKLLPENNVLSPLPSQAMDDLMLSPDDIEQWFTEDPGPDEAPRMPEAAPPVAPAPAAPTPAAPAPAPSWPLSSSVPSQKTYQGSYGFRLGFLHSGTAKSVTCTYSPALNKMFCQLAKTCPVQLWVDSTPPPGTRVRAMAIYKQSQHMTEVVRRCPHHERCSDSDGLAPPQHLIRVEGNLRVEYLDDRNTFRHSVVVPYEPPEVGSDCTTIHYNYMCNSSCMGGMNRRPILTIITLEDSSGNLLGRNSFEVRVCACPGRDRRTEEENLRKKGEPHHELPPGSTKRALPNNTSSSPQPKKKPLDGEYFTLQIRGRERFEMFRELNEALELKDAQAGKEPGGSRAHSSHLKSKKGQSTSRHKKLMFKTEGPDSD

C[C@@H]1C[C@H]2[C@@H]3C[C@H](F)C4=CC(=O)C=C[C@]4(C)[C@@]3(Cl)[C@@H](O)C[C@]2(C)[C@H]1C(=O)COC(=O)C(C)(C)C
inactive: [1] | [2] | [3] | [4] | [5] | [6]

Cc1cccc2c1cc1ccc3cccc4ccc2c1c34
active: [1] 801 nM | [3] 2.77 µM | [5] 2330 nM | [6] 440 nM
inactive: [2] | [4]

COc1nc(N)nc2c1ncn2[C@@H]1O[C@H](CO)[C@@H](O)[C@@H]1O
not listed: [8] | [9] | [10] | [11]
inactive: all other assays above

CCN(CC)CCSC(=O)C(c1ccccc1)c1ccccc1
not listed: [8] | [9] | [10] | [11]
inactive: all other assays above

O=C(O)O
not listed: [8] | [9] | [10] | [11]
inactive: all other assays above

O=C(O)c1cc(=O)c2c(OCC(O)COc3cccc4oc(C(=O)O)cc(=O)c34)cccc2o1
not listed: [11]
inactive: all other assays above

C=C(C)C(=O)OCCCC
inactive: [1] | [2] | [3] | [4] | [5] | [6]

CCOC(=O)COc1ccc(C)cc1
not listed: [8] | [9] | [10]
inactive: all other assays above

Cc1c(N)nc(C(CC(N)=O)NCC(N)C(N)=O)nc1C(=O)NC(C(=O)NC(C)C(O)C(C)C(=O)NC(C(=O)NCCc1nc(-c2nc(C(=O)NCCCN[C@@H](C)c3ccccc3)cs2)cs1)C(C)O)C(O[C@@H]1O[C@@H](CO)[C@@H](O)[C@H](O)[C@@H]1O[C@H]1O[C@H](CO)[C@@H](O)[C@H](OC(N)=O)[C@@H]1O)c1cnc[nH]1 (stereo partly specified)
active: [1] 286 nM | [3] 0.301 µM | [5] 430 nM | [6] 193 nM
inactive: [2] | [4] | [7]

CN1C(=O)CN2CCc3ccccc3C2c2cc(Cl)ccc21 (stereo unspecified)
active: [1] 35600 nM | [3] 39.8 µM | [5] 22800 nM | [6] 33800 nM
inactive: [2] | [4]

CC1(C)O[C@H]2CC(=O)OC[C@]23[C@H]2CC[C@@]4(C)[C@H](c5ccoc5)OC(=O)[C@H]5O[C@]54[C@]2(C)C(=O)C[C@@H]13
not listed: [8] | [9] | [10] | [11]
inactive: all other assays above

CC(CO)Oc1ccccc1 (stereo unspecified)
inactive: [1] | [2] | [3] | [4] | [5] | [6]

CC(=O)[C@]1(O)Cc2c(O)c3c(c(O)c2[C@@H](O[C@H]2C[C@H](N)[C@H](O)[C@H](C)O2)C1)C(=O)c1c(O)cccc1C3=O
active: [1] 346 nM and 263 nM | [3] 222 nM and 212 nM | [6] 571 nM
inactive: [2] | [4] | [5] | [7] | [6]
